Columns and labels:
Experiment in all cases: DAPPL (digital affinity profiling via proximity ligation, sequencing); 10 mM Tris-HCl pH 7.5, 50 mM NaCl, 1 mM DTT, 4% glycerol, room temperature, 30 min; GST-TFs on glutathione beads, 16-mer random dsDNA library, 0.1% formaldehyde crosslink after washing; high values mean tight binding
[1] = target: T1, FLI1 (Homo sapiens, UniProt Q01543 1-452); settings: protein: recombinant; tags: N-terminal GST; dsDNA, one strand shown
T1 sequence: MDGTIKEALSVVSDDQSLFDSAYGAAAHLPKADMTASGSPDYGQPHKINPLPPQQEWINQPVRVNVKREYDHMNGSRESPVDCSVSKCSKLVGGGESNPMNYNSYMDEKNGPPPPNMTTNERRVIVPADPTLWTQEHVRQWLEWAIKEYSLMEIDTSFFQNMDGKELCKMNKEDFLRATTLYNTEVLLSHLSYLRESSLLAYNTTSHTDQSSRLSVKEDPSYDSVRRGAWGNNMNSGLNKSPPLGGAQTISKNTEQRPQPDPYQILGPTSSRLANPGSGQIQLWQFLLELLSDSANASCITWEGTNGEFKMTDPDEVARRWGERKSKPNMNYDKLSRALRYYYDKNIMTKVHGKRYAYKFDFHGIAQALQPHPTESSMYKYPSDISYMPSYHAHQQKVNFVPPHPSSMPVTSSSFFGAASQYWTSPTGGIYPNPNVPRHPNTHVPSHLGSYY
How it was run: (§1)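 In yeast, human transcription factors were expressed with a GST fusion, then pulled down on glutathione beads and given DNA barcodes. Pooled with a tag-only sample, they were exposed to 200 nmole of a 16-mer random double-stranded DNA library (Tris/NaCl/DTT/glycerol buffer, room temperature, 30 min), washed, crosslinked with 0.1% formaldehyde, proximity-ligated using BsaI/T4 ligase for 1 h at 37 °C, PCR-amplified and read on an Illumina NextSeq500. Each hexamer's frequency of reads for a factor, divided by the matching frequency for the tag-only sample, gives the binding signal.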

[2] = target: T2, ELK1 (Homo sapiens, UniProt P19419 1-428); settings: protein: recombinant; tags: N-terminal GST; dsDNA, one strand shown
T2 sequence: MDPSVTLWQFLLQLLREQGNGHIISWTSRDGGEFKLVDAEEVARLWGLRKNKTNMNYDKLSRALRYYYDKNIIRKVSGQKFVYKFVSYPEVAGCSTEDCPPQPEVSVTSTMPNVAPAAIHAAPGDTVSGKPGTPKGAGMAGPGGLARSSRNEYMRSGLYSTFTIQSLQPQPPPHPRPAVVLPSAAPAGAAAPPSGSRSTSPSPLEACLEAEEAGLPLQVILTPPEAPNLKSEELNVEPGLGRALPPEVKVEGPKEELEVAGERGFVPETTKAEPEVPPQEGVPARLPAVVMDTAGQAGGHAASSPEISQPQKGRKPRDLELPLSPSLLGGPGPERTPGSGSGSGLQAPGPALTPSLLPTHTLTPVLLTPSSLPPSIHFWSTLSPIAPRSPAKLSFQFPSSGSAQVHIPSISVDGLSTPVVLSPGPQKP
How it was run: as §1

[3] = target: T3, GABPA (Homo sapiens, UniProt Q06546 1-454); settings: protein: recombinant; tags: N-terminal GST; dsDNA, one strand shown
T3 sequence: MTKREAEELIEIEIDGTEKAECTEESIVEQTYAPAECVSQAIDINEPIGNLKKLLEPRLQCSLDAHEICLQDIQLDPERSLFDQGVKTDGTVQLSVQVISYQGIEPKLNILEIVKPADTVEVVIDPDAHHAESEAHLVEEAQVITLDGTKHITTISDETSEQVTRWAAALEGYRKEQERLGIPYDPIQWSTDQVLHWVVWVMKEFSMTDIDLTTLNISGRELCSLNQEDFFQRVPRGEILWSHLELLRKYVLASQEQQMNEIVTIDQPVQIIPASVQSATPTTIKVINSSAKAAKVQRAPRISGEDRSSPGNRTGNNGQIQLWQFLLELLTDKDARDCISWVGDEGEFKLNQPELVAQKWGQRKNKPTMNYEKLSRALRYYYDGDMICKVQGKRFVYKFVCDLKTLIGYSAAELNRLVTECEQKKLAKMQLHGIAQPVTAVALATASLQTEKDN
How it was run: as §1

[4] = target: T4, ERG (Homo sapiens, UniProt P11308 1-479); settings: protein: recombinant; tags: N-terminal GST; dsDNA, one strand shown
T4 sequence: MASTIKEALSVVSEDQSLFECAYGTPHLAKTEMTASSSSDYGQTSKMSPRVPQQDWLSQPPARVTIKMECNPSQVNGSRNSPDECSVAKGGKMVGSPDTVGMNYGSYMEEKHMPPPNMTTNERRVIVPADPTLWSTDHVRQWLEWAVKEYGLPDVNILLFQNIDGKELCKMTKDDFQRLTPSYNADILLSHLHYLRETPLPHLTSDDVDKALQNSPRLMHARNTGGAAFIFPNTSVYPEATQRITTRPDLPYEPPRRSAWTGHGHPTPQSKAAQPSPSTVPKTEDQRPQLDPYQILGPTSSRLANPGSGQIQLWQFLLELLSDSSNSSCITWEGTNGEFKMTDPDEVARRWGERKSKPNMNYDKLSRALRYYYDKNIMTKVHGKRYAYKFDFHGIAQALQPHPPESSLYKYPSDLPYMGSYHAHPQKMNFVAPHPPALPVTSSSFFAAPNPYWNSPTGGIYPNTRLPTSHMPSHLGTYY
How it was run: as §1

[5] = target: ELF1 (Homo sapiens, UniProt P32519 1-619); settings: protein: recombinant; tags: N-terminal GST; dsDNA, one strand shown
How it was run: as §1

[6] = target: T5, EHF (Homo sapiens, UniProt Q9NZC4 1-300); settings: protein: recombinant; tags: N-terminal GST; dsDNA, one strand shown
T5 sequence: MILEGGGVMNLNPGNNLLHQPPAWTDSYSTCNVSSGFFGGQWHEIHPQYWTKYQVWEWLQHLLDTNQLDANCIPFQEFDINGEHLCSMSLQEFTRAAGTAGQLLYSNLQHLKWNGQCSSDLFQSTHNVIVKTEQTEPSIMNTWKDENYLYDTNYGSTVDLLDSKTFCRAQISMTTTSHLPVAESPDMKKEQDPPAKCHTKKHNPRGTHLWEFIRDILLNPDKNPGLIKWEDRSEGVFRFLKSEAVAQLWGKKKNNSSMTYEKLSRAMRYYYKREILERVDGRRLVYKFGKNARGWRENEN
How it was run: as §1

[7] = target: SPI1 (Homo sapiens, UniProt P17947 1-270); settings: protein: recombinant; tags: N-terminal GST; dsDNA, one strand shown
How it was run: as §1

[8] = target: SPIB (Homo sapiens, UniProt Q01892 1-262); settings: protein: recombinant; tags: N-terminal GST; dsDNA, one strand shown
How it was run: as §1

[9] = target: T6, ELK3 (Homo sapiens, UniProt P41970 1-407); settings: protein: recombinant; tags: N-terminal GST; dsDNA, one strand shown
T6 sequence: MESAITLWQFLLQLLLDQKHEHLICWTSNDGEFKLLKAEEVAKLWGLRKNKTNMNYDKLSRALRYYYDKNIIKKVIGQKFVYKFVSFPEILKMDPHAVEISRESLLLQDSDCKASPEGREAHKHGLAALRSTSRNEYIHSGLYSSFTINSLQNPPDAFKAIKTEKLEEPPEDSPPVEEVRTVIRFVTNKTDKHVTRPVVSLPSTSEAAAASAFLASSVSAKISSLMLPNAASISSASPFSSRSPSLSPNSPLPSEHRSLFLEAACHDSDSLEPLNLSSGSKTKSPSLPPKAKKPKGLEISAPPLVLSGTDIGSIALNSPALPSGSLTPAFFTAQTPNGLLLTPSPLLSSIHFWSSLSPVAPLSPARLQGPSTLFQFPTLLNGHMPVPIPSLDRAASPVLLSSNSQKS
How it was run: as §1

[10] = target: T7, FEV (Homo sapiens, UniProt Q99581 1-238); settings: protein: recombinant; tags: N-terminal GST; dsDNA, one strand shown
T7 sequence: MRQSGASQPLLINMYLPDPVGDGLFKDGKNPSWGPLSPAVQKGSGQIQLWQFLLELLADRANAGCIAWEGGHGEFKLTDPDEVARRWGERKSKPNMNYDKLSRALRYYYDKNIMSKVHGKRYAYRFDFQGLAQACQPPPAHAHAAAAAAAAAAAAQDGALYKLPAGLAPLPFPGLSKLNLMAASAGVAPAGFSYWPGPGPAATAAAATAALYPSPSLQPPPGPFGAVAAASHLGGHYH
How it was run: as §1

[11] = target: ETV5 (Homo sapiens, UniProt P41161 1-510); settings: protein: recombinant; tags: N-terminal GST; dsDNA, one strand shown
How it was run: as §1

[12] = target: HSF1 (Homo sapiens, UniProt Q00613 1-529); settings: protein: recombinant; tags: N-terminal GST; chain copies: 3; dsDNA, one strand shown
How it was run: as §1

[13] = target: T8, SPIC (Homo sapiens, UniProt Q8N5J4 1-248); settings: protein: recombinant; tags: N-terminal GST; dsDNA, one strand shown
T8 sequence: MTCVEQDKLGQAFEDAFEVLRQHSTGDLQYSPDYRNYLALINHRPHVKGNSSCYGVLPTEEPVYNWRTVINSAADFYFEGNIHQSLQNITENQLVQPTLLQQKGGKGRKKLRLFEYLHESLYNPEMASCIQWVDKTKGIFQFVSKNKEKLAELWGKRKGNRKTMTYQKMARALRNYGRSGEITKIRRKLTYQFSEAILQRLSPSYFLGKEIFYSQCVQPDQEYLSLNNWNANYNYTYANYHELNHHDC
How it was run: as §1

[14] = target: ELF4 (Homo sapiens, UniProt Q99607 1-663); settings: protein: recombinant; tags: N-terminal GST; dsDNA, one strand shown
How it was run: as §1

[15] = target: T9, ELK4 (Homo sapiens, UniProt P28324-2 1-405); settings: protein: recombinant; tags: N-terminal GST; dsDNA, one strand shown
T9 sequence: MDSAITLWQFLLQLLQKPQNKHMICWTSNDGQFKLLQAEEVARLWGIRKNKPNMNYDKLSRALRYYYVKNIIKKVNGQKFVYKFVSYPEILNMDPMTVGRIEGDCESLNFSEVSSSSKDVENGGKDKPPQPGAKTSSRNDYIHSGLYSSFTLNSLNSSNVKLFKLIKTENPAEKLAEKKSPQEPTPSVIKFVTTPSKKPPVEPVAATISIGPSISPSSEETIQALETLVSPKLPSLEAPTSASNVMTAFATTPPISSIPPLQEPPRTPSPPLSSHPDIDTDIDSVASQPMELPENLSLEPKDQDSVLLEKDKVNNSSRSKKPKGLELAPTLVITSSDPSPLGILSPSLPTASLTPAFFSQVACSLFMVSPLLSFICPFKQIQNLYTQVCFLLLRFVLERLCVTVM
How it was run: as §1

[16] = target: T10, ETV2 (Homo sapiens, UniProt O00321 1-342); settings: protein: recombinant; tags: N-terminal GST; dsDNA, one strand shown
T10 sequence: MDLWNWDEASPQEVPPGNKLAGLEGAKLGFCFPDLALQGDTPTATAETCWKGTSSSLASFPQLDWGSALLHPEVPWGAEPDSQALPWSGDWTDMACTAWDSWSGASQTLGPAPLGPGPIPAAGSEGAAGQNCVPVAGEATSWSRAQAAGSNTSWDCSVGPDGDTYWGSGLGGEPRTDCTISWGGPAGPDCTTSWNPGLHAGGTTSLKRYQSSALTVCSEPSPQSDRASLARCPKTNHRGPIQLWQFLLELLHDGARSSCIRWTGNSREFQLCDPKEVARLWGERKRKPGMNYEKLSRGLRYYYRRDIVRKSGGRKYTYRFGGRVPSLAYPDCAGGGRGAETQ
How it was run: as §1

[17] = target: T11, ELF3 (Homo sapiens, UniProt P78545 1-371); settings: protein: recombinant; tags: N-terminal GST; dsDNA, one strand shown
T11 sequence: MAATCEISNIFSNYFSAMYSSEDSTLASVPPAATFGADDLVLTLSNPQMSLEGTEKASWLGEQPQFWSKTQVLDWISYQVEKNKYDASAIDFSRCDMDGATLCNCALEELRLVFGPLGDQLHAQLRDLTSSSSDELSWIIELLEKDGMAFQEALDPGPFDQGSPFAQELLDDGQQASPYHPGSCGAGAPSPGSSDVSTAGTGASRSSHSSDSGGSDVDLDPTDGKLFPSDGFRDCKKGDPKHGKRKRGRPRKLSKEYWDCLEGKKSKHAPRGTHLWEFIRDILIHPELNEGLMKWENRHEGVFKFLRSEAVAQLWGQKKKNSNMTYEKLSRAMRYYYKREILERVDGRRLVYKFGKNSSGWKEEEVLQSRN
How it was run: as §1

[18] = target: ETV1 (Homo sapiens, UniProt P50549 1-477); settings: protein: recombinant; tags: N-terminal GST; dsDNA, one strand shown
How it was run: as §1

Chain of ELF1 (P32519 whole entry): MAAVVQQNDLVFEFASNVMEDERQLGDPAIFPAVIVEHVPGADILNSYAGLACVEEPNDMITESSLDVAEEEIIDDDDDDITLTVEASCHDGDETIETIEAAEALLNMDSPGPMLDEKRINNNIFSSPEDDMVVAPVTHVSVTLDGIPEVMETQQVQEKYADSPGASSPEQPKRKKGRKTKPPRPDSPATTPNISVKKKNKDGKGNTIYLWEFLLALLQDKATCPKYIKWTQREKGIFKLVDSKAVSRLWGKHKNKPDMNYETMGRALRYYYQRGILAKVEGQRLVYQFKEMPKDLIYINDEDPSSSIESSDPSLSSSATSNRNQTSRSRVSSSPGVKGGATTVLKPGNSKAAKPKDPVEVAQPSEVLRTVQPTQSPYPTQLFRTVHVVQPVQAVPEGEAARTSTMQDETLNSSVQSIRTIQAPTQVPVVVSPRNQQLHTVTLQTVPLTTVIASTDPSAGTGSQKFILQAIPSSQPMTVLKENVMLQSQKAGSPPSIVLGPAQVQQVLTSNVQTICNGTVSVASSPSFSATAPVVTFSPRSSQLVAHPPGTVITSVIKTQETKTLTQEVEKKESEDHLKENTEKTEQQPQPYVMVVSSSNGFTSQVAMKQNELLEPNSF
Chain of ETV1 (P50549 whole entry): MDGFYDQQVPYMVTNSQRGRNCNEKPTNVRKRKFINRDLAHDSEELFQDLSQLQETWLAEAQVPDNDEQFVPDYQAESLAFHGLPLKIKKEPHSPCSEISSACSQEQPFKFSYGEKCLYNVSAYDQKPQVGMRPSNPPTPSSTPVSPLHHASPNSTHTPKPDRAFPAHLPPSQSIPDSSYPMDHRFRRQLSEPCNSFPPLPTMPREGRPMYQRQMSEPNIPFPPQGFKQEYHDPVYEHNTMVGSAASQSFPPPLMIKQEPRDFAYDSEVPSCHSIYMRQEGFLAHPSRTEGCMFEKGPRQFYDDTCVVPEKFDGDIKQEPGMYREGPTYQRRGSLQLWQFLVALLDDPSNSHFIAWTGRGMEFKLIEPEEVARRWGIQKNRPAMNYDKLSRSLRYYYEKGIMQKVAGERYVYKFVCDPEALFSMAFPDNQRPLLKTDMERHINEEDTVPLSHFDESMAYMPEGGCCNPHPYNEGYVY
Chain of ETV5 (P41161 whole entry): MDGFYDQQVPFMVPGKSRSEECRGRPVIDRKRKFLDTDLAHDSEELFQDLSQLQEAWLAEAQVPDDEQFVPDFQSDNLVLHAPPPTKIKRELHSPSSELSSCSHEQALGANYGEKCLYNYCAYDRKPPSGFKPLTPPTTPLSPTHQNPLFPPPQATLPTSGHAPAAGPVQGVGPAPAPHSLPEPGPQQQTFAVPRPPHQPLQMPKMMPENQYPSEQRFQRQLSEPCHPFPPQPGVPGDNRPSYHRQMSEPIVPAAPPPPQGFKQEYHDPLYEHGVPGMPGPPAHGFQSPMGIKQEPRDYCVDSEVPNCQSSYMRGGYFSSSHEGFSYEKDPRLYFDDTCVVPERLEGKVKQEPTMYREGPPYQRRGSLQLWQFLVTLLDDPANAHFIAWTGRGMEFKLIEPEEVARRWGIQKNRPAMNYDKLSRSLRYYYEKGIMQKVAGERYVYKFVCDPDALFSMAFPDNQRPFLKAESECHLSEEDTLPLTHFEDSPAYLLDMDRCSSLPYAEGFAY
Chain of SPIB (Q01892 whole entry): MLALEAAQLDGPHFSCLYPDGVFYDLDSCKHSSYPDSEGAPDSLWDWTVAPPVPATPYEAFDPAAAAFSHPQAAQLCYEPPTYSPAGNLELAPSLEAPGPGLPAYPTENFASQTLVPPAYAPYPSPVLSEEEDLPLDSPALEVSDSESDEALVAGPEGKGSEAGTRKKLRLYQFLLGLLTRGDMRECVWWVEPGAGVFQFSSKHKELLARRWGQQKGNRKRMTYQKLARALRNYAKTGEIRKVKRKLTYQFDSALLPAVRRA
Chain of ELF4 (Q99607 whole entry): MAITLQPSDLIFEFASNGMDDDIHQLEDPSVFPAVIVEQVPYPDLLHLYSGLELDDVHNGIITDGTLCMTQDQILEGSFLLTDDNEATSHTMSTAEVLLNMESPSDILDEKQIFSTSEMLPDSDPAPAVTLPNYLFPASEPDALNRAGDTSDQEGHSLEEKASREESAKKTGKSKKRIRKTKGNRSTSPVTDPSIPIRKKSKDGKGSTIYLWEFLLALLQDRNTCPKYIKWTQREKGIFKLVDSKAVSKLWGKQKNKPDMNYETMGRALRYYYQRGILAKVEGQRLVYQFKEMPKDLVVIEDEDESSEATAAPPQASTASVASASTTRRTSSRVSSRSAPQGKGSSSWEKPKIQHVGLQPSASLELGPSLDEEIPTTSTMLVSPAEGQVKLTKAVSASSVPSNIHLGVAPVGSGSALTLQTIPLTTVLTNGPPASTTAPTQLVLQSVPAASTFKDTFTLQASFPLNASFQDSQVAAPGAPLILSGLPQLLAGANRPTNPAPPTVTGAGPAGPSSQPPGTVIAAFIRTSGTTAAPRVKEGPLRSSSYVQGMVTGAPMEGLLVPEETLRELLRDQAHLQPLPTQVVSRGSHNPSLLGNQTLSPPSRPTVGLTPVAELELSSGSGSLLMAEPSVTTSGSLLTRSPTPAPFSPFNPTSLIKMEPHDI
Chain of HSF1 (Q00613 whole entry): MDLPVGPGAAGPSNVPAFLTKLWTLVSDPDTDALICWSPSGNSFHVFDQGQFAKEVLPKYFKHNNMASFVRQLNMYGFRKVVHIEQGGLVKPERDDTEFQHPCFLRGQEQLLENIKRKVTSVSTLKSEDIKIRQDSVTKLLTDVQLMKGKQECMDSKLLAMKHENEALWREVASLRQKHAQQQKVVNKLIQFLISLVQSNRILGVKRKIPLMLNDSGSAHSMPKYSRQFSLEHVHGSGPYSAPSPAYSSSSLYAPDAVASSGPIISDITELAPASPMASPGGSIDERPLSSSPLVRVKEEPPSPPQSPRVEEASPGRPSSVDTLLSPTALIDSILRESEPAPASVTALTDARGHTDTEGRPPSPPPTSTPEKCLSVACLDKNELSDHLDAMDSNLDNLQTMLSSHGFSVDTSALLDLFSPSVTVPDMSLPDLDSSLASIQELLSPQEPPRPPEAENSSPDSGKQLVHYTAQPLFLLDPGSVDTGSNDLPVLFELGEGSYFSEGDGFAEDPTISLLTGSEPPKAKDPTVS

Sequence: GTTCAA
- binding signal [1]: 1.07 fold enrichment (6-mer frequency, TF over GST control)
- binding signal [2]: 1.18 fold enrichment (6-mer frequency, TF over GST control)
- binding signal [3]: 1.17 fold enrichment (6-mer frequency, TF over GST control)
- binding signal [4]: 1.14 fold enrichment (6-mer frequency, TF over GST control)
- binding signal [5]: 1.16 fold enrichment (6-mer frequency, TF over GST control)
- binding signal [6]: 1.18 fold enrichment (6-mer frequency, TF over GST control)
- binding signal [7]: 1.19 fold enrichment (6-mer frequency, TF over GST control)
- binding signal [8]: 1.19 fold enrichment (6-mer frequency, TF over GST control)
- binding signal [9]: 1.13 fold enrichment (6-mer frequency, TF over GST control)
- binding signal [10]: 1.08 fold enrichment (6-mer frequency, TF over GST control)
- binding signal [11]: 1.14 fold enrichment (6-mer frequency, TF over GST control)
- binding signal [12]: 1.03 fold enrichment (6-mer frequency, TF over GST control)
- binding signal [13]: 1.15 fold enrichment (6-mer frequency, TF over GST control)
- binding signal [14]: 1.15 fold enrichment (6-mer frequency, TF over GST control)
- binding signal [15]: 1.16 fold enrichment (6-mer frequency, TF over GST control)
- binding signal [16]: 1.05 fold enrichment (6-mer frequency, TF over GST control)
- binding signal [17]: 1.22 fold enrichment (6-mer frequency, TF over GST control)
- binding signal [18]: 1.23 fold enrichment (6-mer frequency, TF over GST control)
